Data as given in the supplement of paper PMC5919970.
Where a name gives a salt, the structure may show the parent alone. Over roughly 2,000 compounds, “fractional viability relative to vehicle” has its median near 0.92; the lowest 2% begin near 0.11. Only a selection was taken, and the lowest values are over-represented in it overall.

Test system: TYKNU
Experiment: fractional viability relative to vehicle; TYKNU is a high-grade serous ovarian cancer line; higher = less growth inhibition
Settings: 72 h, genotype: OPA1 knockout (sgOPA1 #2)
Outline: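 Drug treatment lasted 72 h, with cells grown at 37 °C in 5% CO2 in RPMI 1640 supplemented with 10% FBS. Beforehand, TYKNU control cells or their lentiCRISPRv2 knockout derivatives had been seeded at 500 cells per well into drug-stamped 384-well plates carrying a ~2100-compound library at 2 or 10 μM, in duplicate. Viability came from Cell Titer Glo luminescence, with averaged duplicate treatment wells normalised to duplicate control wells in the same plate position.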

| SMILES | fractional viability (2uM) | fractional viability (10uM) |
| --- | --- | --- |
| CC(C)=CCC[C@]1(C)C=Cc2c(O)c3c(c(CC=C(C)C)c2O1)O[C@]12C(=C[C@@H]4C[C@H]1C(C)(C)O[C@@]2(C/C=C(/C)C(=O)O)C4=O)C3=O [Gambogic Acid] | 0.0971 | 0.0282 |
| CN1CCC(c2c[nH]c3ccc(O)cc23)CC1 | 0.838 | 0.922 |
| C[C@H]1CCC/C=C/[C@@H]2C[C@H](O)C[C@H]2[C@H](O)/C=C/C(=O)O1 [Brefeldin A] | 0.269 | 0.277 |
| COc1cc(OC)c(OC)cc1C=O [Asaraldehyde] | 1.16 | 1.15 |
| CN1[C@@H]2CC(O)C[C@H]1[C@@H]1O[C@@H]12 (stereo not given in full) [Scopine] | 0.96 | 0.768 |
| O=[N+]([O-])/C=C/c1ccc2c(c1)OCO2 | 0.477 | 0.113 |
| CC1=C(O)C(=O)C=C2C1=CC=C1[C@@]2(C)CC[C@@]2(C)[C@@H]3C[C@](C)(C(=O)O)CC[C@]3(C)CC[C@]12C [Celastrol] | 0.123 | 0.0841 |
| [O-][n+]1ccccc1[S-].[O-][n+]1ccccc1[S-].[Zn+2] [Zinc Pyrithione] | 0.0671 | 0.0336 |
| CC(C)NCC(O)c1ccccc1Cl (stereo not given) [Clorprenaline HCl] | 0.911 | 0.968 |
| O=C(Oc1ccc([N+](=O)[O-])cc1)N1CCC(C(O)(c2ccc3c(c2)OCO3)c2ccc3c(c2)OCO3)CC1 | 0.994 | 0.739 |
| C[C@]12N[C@H](Cc3ccccc31)c1ccccc12 [MK-801 (Dizocilpine)] | 1.04 | 0.956 |
| Cc1sc2c(c1C)C(c1ccc(Cl)cc1)=N[C@@H](CC(=O)Nc1ccc(O)cc1)c1nnc(C)n1-2 | 0.634 | 0.619 |
| C[N+]1(C)[C@@H]2C[C@@H](OC(=O)[C@H](CO)c3ccccc3)C[C@H]1[C@@H]1O[C@@H]12 [Methscopolamine] | 0.982 | 0.966 |
| C[C@@H]1CC[C@@]2(OC1)O[C@H]1C[C@H]3[C@@H]4CC=C5C[C@@H](O[C@@H]6O[C@H](CO)[C@@H](O[C@@H]7O[C@@H](C)[C@H](O)[C@@H](O)[C@H]7O)[C@H](O)[C@H]6O[C@@H]6O[C@@H](C)[C@H](O)[C@@H](O)[C@H]6O)CC[C@]5(C)[C@H]4CC[C@]3(C)[C@H]1[C@@H]2C [Dioscin] | 0.289 | 0.0918 |
| C=CC[C@]1(O)CC[C@H]2[C@@H]3CCC4=CC(=O)CCC4=C3C=C[C@@]21C [Altrenogest] | 0.97 | 0.84 |
| CN1c2ccccc2C(NCCCCCCC(=O)O)c2ccc(Cl)cc2S1(=O)=O (stereo not given) [Tianeptine sodium] | 1.15 | 1.02 |
| CN[C@@H]1C[C@H]2O[C@@](C)([C@@H]1OC)n1c3ccccc3c3c4c(c5c6ccccc6n2c5c31)C(=O)NC4 [Staurosporine] | 0.264 | 0.0922 |
| CCOc1ccccc1-n1c(C(C)N2CCN(C(=O)COc3ccc(Cl)cc3)CC2)nc2ccccc2c1=O (stereo not given) [Erastin] | 0.45 | 0.0976 |
| O=C(O[C@H]1C[N+]2(CCCOc3ccccc3)CCC1CC2)C(O)(c1cccs1)c1cccs1 [Aclidinium Bromide] | 0.952 | 0.927 |
| CCNC(=O)C[C@@H]1N=C(c2ccc(Cl)cc2)c2cc(OC)ccc2-n2c(C)nnc21 | 0.715 | 0.794 |

| SMILES | fractional viability (2uM) | fractional viability (10uM) |
| --- | --- | --- |
| CCN1CCN(C(=O)Cc2ccc(Nc3ncc(F)c(Nc4ccc(C(=O)Nc5ccccc5Cl)cc4)n3)cc2)CC1 [Aurora A Inhibitor I] | 1.03 | 0.0801 |
| Cc1cccc(C)c1NC1=NCCCS1 [Xylazine HCl] | 0.823 | 0.79 |
| CN1[C@@H]2C[C@@H](OC(=O)[C@H](CO)c3ccccc3)C[C@H]1[C@@H]1O[C@@H]12 [Scopolamine HBr] | 1.29 | 0.892 |
| CN1CCN(c2nc3ccccc3nc2Cl)CC1 | 1.15 | 0.988 |
| CC(=O)Nc1ccc(OC[C@](C)(O)C(=O)Nc2ccc([N+](=O)[O-])c(C(F)(F)F)c2)cc1 [Andarine] | 1.18 | 1.18 |
| C[C@H]1CNCCc2ccc(Cl)cc21 [Lorcaserin HCl] | 1.04 | 1.02 |
| CC1(C)CC(O)CC(C)(C)N1[O] [Tempol] | 0.982 | 1.06 |
| CCCN1C[C@H](CSC)C[C@@H]2c3cccc4[nH]cc(c34)C[C@H]21 [Pergolide mesylate] | 0.978 | 0.96 |
| COC[C@H]1OC(=O)c2coc3c2[C@@]1(C)C1=C(C3=O)[C@@H]2CCC(=O)[C@@]2(C)C[C@H]1OC(C)=O [Wortmannin] | 0.744 | 0.149 |
| C1=C2CCCN[C@H]2[C@@H]2C[C@H]1[C@H]1CCCCN1C2 [Aloperine] | 1.02 | 0.89 |
| COc1ccc(C(CN(C)C)C2(O)CCCCC2)cc1 (stereo not given) [Venlafaxine] | 1.21 | 1 |
| c1cc2c(cc1[C@H]1OC[C@H]3[C@@H]1CO[C@@H]3c1ccc3c(c1)OCO3)OCO2 [Sesamin] | 1.06 | 0.894 |
| Nc1nc(N)nc(NC2CC2)n1 [Cyromazine] | 1.01 | 0.994 |
| CC[C@@H]1/C=C/C=C/C[C@H](C)[C@H](O)[C@](C)(O)C(=O)[C@H](C)[C@@H](O)[C@H](C)C(=O)[C@H](C)[C@@H](O)[C@H](C)/C=C/C(=O)O[C@H]2[C@@H](C)[C@@H](CC1)O[C@@]1(CC[C@@H](C)[C@@H](C[C@H](C)O)O1)[C@@H]2C [Oligomycin A] | 1.01 | 0.871 |
| C=CCN1CC[C@]23c4c5ccc(O)c4O[C@H]2C(=O)CC[C@@]3(O)[C@H]1C5 [Naloxone HCl] | 0.816 | 0.957 |
| O=C1CC[C@@]2(O)[C@H]3Cc4ccc(O)c5c4[C@@]2(CCN3CC2CC2)[C@H]1O5 [Naltrexone HCl] | 1.07 | 1.12 |
| CCCN1CCO[C@@H]2c3cc(O)ccc3OC[C@H]21 | 0.95 | 1.01 |
| CC(=O)O[C@H]1C[C@@H]2CC[C@@H]3[C@H](CC[C@@]4(C)[C@H]3C[C@H]([N+]3(C)CCCCC3)[C@@H]4OC(C)=O)[C@@]2(C)C[C@@H]1[N+]1(C)CCCCC1 [Pancuronium dibromide] | 1 | 0.976 |
| Cc1cc(SCc2sc(-c3ccc(C(F)(F)F)c(F)c3)nc2C)ccc1OCC(=O)O | 0.824 | 0.75 |
| Cn1c(CCCC(=O)O)nc2cc(N(CCCl)CCCl)ccc21 [Bendamustine HCl] | 1.1 | 1.11 |
